Assay outcomes: PubChem BioAssay, Buhrlage Lab, Dana-Farber Cancer Institute and Novartis Institutes for BioMedical Research (Cambridge, Mass)
USP17 block: human USP17-like deubiquitinase inhibition | 47,000 tested, 6.5% active | A8MUK1 | purified USP17, Ub-rhodamine cleavage fluorescence, 3 h | inhibition, % at 50 µM | AID 1645855
USP30 block: blocks human USP30 ubiquitin-rhodamine cleavage. Q70CQ3. purified USP30, Ub-rhodamine cleavage fluorescence. inhibition, % at 25 µM. 47,000 tested, 5.3% active. AID 1645860
OTUD3 block: inhibitors of human OTUD3 deubiquitinase; AID 1645858; 47,000 tested, 0.7% active; purified OTUD3, Ub-rhodamine fluorescence, 2 h; inhibition, % at 25 µM
Target sequence (Q5T2D3 whole entry, looked up): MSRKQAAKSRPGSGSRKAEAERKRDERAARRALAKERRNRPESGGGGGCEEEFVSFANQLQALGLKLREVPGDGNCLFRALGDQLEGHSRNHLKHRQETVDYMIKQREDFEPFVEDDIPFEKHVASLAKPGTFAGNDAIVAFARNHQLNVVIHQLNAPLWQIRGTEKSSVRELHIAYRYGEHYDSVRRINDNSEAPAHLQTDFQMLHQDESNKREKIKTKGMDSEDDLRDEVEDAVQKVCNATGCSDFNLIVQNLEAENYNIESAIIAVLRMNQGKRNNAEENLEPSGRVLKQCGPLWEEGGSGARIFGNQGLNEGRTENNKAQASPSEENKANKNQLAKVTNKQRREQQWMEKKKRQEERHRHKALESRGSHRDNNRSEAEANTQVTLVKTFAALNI
USP8 inh: human USP8 deubiquitinase inhibition; 47,000 tested, 4.2% active; AID 1645853; P40818; purified USP8, Ub-rhodamine cleavage fluorescence, 30 min; inhibition, % at 20 µM
USP28 inh: human USP28 deubiquitinase inhibition | 47,000 tested, 3% active | purified USP28, Ub-rhodamine cleavage fluorescence, 30 min | inhibition, % at 25 µM | AID 1645857
Numbers stand for hits; - = inactive; . = no result shown. Sampled rows, rich in hits. Any-hit rate of the full collection: about 13%. Rule as the data show it: active = inhibition above about 30%; inactive = the rest.

SMILES	USP17 block	USP30 block	OTUD3 block	USP8 inh	USP28 inh
CS(=O)(=O)NC1CCCN(C(=O)Nc2cccc3ccccc23)C1 (configuration not stated)	87	-	-	93	-
Cc1nc(-c2ccc(C)c(S(=O)(=O)NCC(=O)Nc3cccc(C)c3C)c2)no1	-	-	-	-	-
Cc1cccn2c(=O)c(C(=O)N3CCC4(CC3)OCCO4)cnc12	-	-	-	-	-
CCN(CC)S(=O)(=O)c1ccc(N2CCOCC2)c(NC(=O)COc2ccccc2)c1	-	-	-	-	-
COc1ccc(OC)c(N(CC(=O)NC2CCCCC2)C(=O)CCC(=O)Nc2ccccn2)c1	-	30.5	-	-	-
O=C(Nc1cc(Cl)ccc1NCc1ccccc1)c1cc(=O)[nH]c2ccccc12	-	-	-	44	-
COc1ccc(-c2cc(C(=O)NCCC3=CCCCC3)nn2C2CCS(=O)(=O)C2)cc1 (configuration not stated)	-	-	-	-	43
COc1ccc(-c2nn(-c3ccccc3)c3[nH]c(=O)c(CNC4CCCC4)cc23)cc1	-	-	-	-	-
O=C(COc1ccc(Cl)cc1)NCc1nnc(SCC(=O)Nc2nc3ccccc3s2)o1	33	-	-	-	-
COc1cccc(C(C)NC(=O)c2ccc(-c3ccc(N4CCCC4)nn3)cc2)c1 (configuration not stated)	-	-	-	-	-
O=c1[nH]c(C2CCN(S(=O)(=O)c3ccc(S(=O)(=O)N4CCOCC4)cc3)CC2)nc2c1nnn2Cc1cccc(Cl)c1	-	-	-	34.9	-
COc1ccc2cc3c(nc2c1)OC(=O)N(CCc1cccc(F)c1)C3	55.7	-	-	34.6	-
COc1ccc(-n2ccn3c(CCC(=O)NCc4ccc(F)cc4)nnc3c2=O)cc1	69	-	-	-	-
Cc1c(C(=O)NCC2CCCCC2)nnn1-c1cccc2c1CCN(C1CCOCC1)C2	-	-	-	35.6	-
Cc1ccc(-c2nc(-c3cccc(-c4ccnn4C)c3)no2)cc1F	-	-	-	-	-
O=C(c1ccc2cc[nH]c2c1)N1CCC(Nc2cccnc2)C1 (configuration not stated)	68	-	55	83	-
O=C(Cn1cnc2ccc(Cl)cc2c1=O)N(Cc1ccccc1F)C1CC1	-	-	-	-	-
Cc1cccc(NC(=O)CN2CCCN(S(=O)(=O)c3ccc(Br)cc3)CC2)c1	-	-	-	-	-
O=C(c1ccncc1F)N1Cc2ccnn2CC(COCC2CC2)C1 (configuration not stated)	-	-	-	-	-
c1ccc(-n2nnc(-c3noc(-c4cccnc4)n3)c2-c2ccncc2)cc1	-	53.9	-	-	-
Cc1cc(OCC(=O)Nc2ccccc2)nc(N2CCCC(C)C2)n1 (configuration not stated)	31	-	-	-	-
Cc1c(C(=O)NC2CCC(C)CC2)nnn1-c1cccc2c1CCN(S(C)(=O)=O)C2 (configuration not stated)	-	-	-	-	-
O=C(COC(=O)c1cc2ccccc2cc1O)Nc1ccc(N2CCOCC2)cc1	-	-	-	-	-
COc1ccccc1CNC(=O)c1cnc(N2CCCCC2)nc1N	-	-	-	-	-
Cc1ccc(N2CC(c3nc4ccccc4n3CCCOc3ccccc3)CC2=O)cc1 (configuration not stated)	60.5	55.9	-	-	-
SMILES	USP17 block	USP30 block	OTUD3 block	USP8 inh	USP28 inh
Cc1cc(C)c2sc(N(CCCn3ccnc3)C(=O)Cc3ccccc3)nc2c1	.	92	35	-	40
Cc1ccccc1OCCSc1nc2ccccc2n1CC(=O)N1CCOCC1	-	-	-	-	-
O=C(c1cc(-c2ccccc2)n[nH]1)N1CCC(Nc2cccnc2)C1 (configuration not stated)	-	-	-	58	-
COc1cccc(NS(=O)(=O)c2ccc(Oc3ccccc3OC)cc2)c1	36.3	36.8	-	-	33.6
O=C(c1ccc(N2CCc3ccccc32)s1)N1CCC(N2CCCCC2)CC1	46	-	-	-	35
Cc1ccccc1NC(=O)CNc1nc(Nc2ccccc2)nc(Nc2ccccc2)n1	65	-	-	34	-
COCCN1C(=O)C[C@@H]2[C@H]1CCN2C(=O)c1ccc(C)nc1	.	-	-	-	-
CC(=O)N[C@@]12CN(C)CC[C@@H]1[C@@H](c1ccccc1)N(CC(=O)Nc1cccc(F)c1C)C2	-	-	-	-	-
CCCCCCC(C)/C=C(C)/C=C/C(=O)N[C@H]1CC2(O[C@H]1O)[C@@H]1O[C@@H]1C(=O)[C@@H]1O[C@@H]12 (some centres not stated)	30.4	42.1	-	-	-
CCOC(=O)c1ccc(NC(=O)COc2cccc3c2CCN(CC)C3=O)cc1	-	-	-	-	69
COc1cccc(N2C(=O)c3cccnc3C2Nc2ccc(C)cc2)c1 (configuration not stated)	-	-	-	-	-
CCN(c1ccccc1)S(=O)(=O)c1cc(C(=O)Nc2nc3ccc(OC)cc3s2)c(Cl)cc1Cl	-	-	-	-	-
O=c1cc(Cc2ccccc2)nc2c(-c3ccccc3)c(COc3ccccc3)[nH]n12	-	40.2	-	-	40.7
Cc1ccc(-n2cc(C(=O)NCCCc3ccccc3)nn2)cc1	-	48.8	-	78.4	-
CCOc1ccc(N(CC(=O)NC2CCCCC2)C(=O)CCC(=O)Nc2ccccn2)cc1	-	-	-	-	-
COc1cccc2cc(C(=O)NCc3cnn4ccccc34)oc12	-	-	-	-	-
c1ccc(-n2nnc(-c3noc(-c4ccco4)n3)c2-c2ccncc2)cc1	-	-	-	-	-
O=S(=O)(Nc1ccc(N2CCCCC2)cc1)c1ccccc1F	34	-	-	-	-
Cc1sc(NC(=O)CN2CCCC2)nc1-c1ccc2c(c1)CCN2S(=O)(=O)c1ccccc1	39	-	-	-	-
Cc1nc(-c2noc3ccc(C(=O)N4CCCN(C)CC4)cc23)cs1	-	-	-	-	-
Cn1c(=O)c(C(CO)CCO)nc2c(OCc3ccccc3)nc(N)nc21 (configuration not stated)	-	-	-	-	-
O=C(Nc1cccc(-c2ccc(N3CCOCC3)nn2)c1)c1ccc2ccccc2c1	-	-	-	-	-
Cc1ccc2[nH]c(=O)c(CN(CC3COCCO3)S(=O)(=O)c3ccc(F)cc3)cc2c1 (configuration not stated)	76	-	-	35	-
O=c1[nH]c(N2CCc3ccccc3C2)nc2c1CCN(S(=O)(=O)c1ccccc1)CC2	-	-	-	-	-
Cc1cc(=O)n(CC(=O)Nc2ccc(F)cc2)c(N2CCCCC2)n1	-	-	-	-	-
Cc1oc(-c2[nH]ncc2C(=O)N(C)C)cc1S(=O)(=O)Nc1ccccc1	-	30	-	-	-
CCc1nc2c(NC(=O)Nc3cccc(C(=O)OC)c3)cccn2n1	-	-	-	-	50.2
O=c1ccc(-c2noc(/C=C/c3ccc4c(c3)OCO4)n2)c[nH]1	47	-	-	-	-
